# Measurements reported in PubChem BioAssay (NCI).
# About 79,000 compounds went through this panel and 15% of them were active in at least one assay; those are over-represented in the sample as a whole. Unmarked numbers belong to inactive results. Calls of active or inactive are those of the source. No stated cut-off is given here; in the data, active means growth inhibition above about 70%; inactive means the rest.
# Key:
# [1] = NCI Yeast Anticancer Drug Screen. Data for the rad50 strain (AID 155);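 further: 0% = growth of vehicle-only cultures of the same strain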; details: S. cerevisiae rad50 strain growth inhibition, active compounds read high
# Method in brief: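 DNA repair mutant yeast, compound exposure, growth read-out; inhibition is taken relative to vehicle.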
# [2] = NCI Yeast Anticancer Drug Screen. Data for the mec2-1 strain (AID 157); details: S. cerevisiae mec2-1 strain, active compounds read high
# Method in brief: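 mec2-1 yeast strain, carrying an alteration in DNA damage repair or cell cycle control, was exposed to compounds; growth inhibition was measured relative to vehicle-treated controls.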
# [3] = NCI Yeast Anticancer Drug Screen. Data for the sgs1 mgt1 strain (AID 161);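 further: 0% = growth of cultures given vehicle only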; details: S. cerevisiae sgs1 mgt1 strain, active compounds read high
# Method in brief: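 Yeast cells carrying a defined DNA-repair defect were exposed to test compounds. Growth inhibition was measured relative to vehicle-treated controls.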
# [4] = NCI Yeast Anticancer Drug Screen. Data for the cln2 rad14 strain (AID 165);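 further: 0% = growth equal to vehicle treated cultures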; details: S. cerevisiae cln2 rad14 strain, active compounds read high
# Method in brief: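 Yeast carrying cln2 and rad14 alterations (cell cycle control and DNA damage repair) were exposed to compounds. Growth inhibition was measured against vehicle-treated controls.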
# [5] = NCI Yeast Anticancer Drug Screen. Data for the bub3 strain (AID 167); details: S. cerevisiae bub3 mutant strain, active compounds read high
# Method in brief: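 In this screen, a yeast mutant lacking normal mitotic checkpoint function is challenged with compound. Relative growth versus vehicle gives the inhibition value.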
# [6] = NCI Yeast Anticancer Drug Screen. Data for the mlh1 rad18 strain (AID 175); details: S. cerevisiae mlh1 rad18 strain growth inhibition, active compounds read high
# Method in brief: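 Growth inhibition of the yeast strain was measured after compound exposure and expressed relative to vehicle-treated controls. The strain carries defined defects in DNA damage repair.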
# [7] = at 5.0 µM (retest, dose inferred, filed as 0.5)
# [8] = at 50.0 µM (retest, dose inferred, filed as 5.0)
SMILES,"growth inhibition [1, 7]","growth inhibition [1, 8]",growth inhibition ([1]; at 50.0 µM),"growth inhibition [2, 7]","growth inhibition [2, 8]",growth inhibition ([2]; at 50.0 µM),"growth inhibition [3, 7]","growth inhibition [3, 8]",growth inhibition ([3]; at 50.0 µM),"growth inhibition [4, 7]","growth inhibition [4, 8]",growth inhibition ([4]; at 50.0 µM),"growth inhibition [5, 7]","growth inhibition [5, 8]",growth inhibition ([5]; at 50.0 µM),"growth inhibition [6, 7]","growth inhibition [6, 8]",growth inhibition ([6]; at 50.0 µM)
O=C(c1ccc(Br)cc1)C1OC12C(=O)Nc1ccccc12 (configuration not stated),46%,99% (active),99.7% (active),99% (active),99% (active),99.7% (active),84% (active),100% (active),99.7% (active),49%,99% (active),99.1% (active),99% (active),99% (active),99.6% (active),99% (active),99% (active),99.5% (active)
N=Nc1c(OC(=O)Nc2ccccc2)[nH]c2ccccc12,-3%,67%,8.65%,20%,63%,-6.3%,-1%,69%,13.8%,9%,40%,63.9%,1%,84% (active),31.9%,-3%,85% (active),71.5% (active)
CCOC(=O)Nc1cc(NC(C)/C(=N/O)c2ccccc2)c([N+](=O)[O-])c(N)n1 (configuration not stated),-18%,97% (active),42.6%,-5%,47%,59.5%,1%,69%,47.5%,-21%,98% (active),24.9%,-10%,87% (active),62.1%,-5%,82% (active),44.2%
Nc1cc(Br)cc2c1[nH]c1ccc(Br)cc12,46%,98% (active),98.6% (active),16%,98% (active),99% (active),59%,99% (active),98.1% (active),3%,97% (active),97.8% (active),18%,98% (active),98.5% (active),58%,98% (active),98.9% (active)
CC12C=C3CC(OC(=O)c4ccccc4)CCC3(O1)c1ccccc12 (configuration not stated),2%,69%,84.8% (active),-1%,77% (active),91.5% (active),1%,80% (active),90.1% (active),3%,2%,10.1%,4%,76% (active),79.3% (active),1%,76% (active),76% (active)
CCCCCCCCCCCCCCCCn1cc(C(O)CN(C)C)c2ccccc21 (configuration not stated),-4%,98% (active),32.2%,-1%,99% (active),99.1% (active),-1%,98% (active),49.5%,-3%,89% (active),98.3% (active),-4%,98% (active),39.6%,-2%,98% (active),94.9% (active)
CC1CCC2(OC1)OC1CC3C4CCC5CC(OC6OC(COC7OC(CO)C(O)C(O)C7O)C(OC7OC(C)C(O)C(O)C7O)C(O)C6OC6OC(CO)C(O)C(O)C6O)CCC5(C)C4CCC3(C)C1C2C (configuration not stated),0%,99% (active),99.2% (active),-1%,100% (active),99.8% (active),16%,97% (active),99.8% (active),-2%,99% (active),99.5% (active),15%,100% (active),99.6% (active),2%,100% (active),99.7% (active)
O=C(Cc1ccccc1)NC(C(=O)c1ccccc1)c1ccccc1 (configuration not stated),36%,55%,75.5% (active),21%,40%,31.1%,36%,47%,72.2% (active),25%,26%,57%,48%,72% (active),83.2% (active),35%,53%,73.7% (active)
CC1(C)C=CC2=C(O1)C(=O)c1ccccc1C2=O,9%,76% (active),39.6%,8%,77% (active),-0.85%,18%,88% (active),73.2% (active),-7%,12%,6.9%,67%,95% (active),48.4%,16%,89% (active),44.5%
O=C(O)COc1ccccc1C(=O)O,0%,-3%,4.55%,-2%,-3%,29.4%,1%,0%,-1.95%,-2%,2%,23.8%,-5%,-5%,11.6%,1%,-1%,5.7%
CCN1CCC(O)(/C=C/c2ccccc2C)C(C(=O)/C=C/c2ccccc2C)C1 (configuration not stated),8%,84% (active),94.4% (active),-2%,74% (active),98.2% (active),3%,83% (active),99.4% (active),-2%,54%,92.2% (active),8%,83% (active),98.5% (active),4%,93% (active),99.5% (active)
Cn1nc(-c2ccc3c(c2)OCO3)[n+]([O-])c2c(=O)n(C)c(=O)nc1-2,-2%,79% (active),99.2% (active),-7%,97% (active),99.7% (active),0%,98% (active),99.5% (active),-6%,97% (active),98.2% (active),-8%,96% (active),99.4% (active),-7%,97% (active),99.5% (active)
CCN(CC)C(C)(C)C(=O)/C=C/c1ccc(Cl)c(Cl)c1,13%,97% (active),92.7% (active),3%,97% (active),99.2% (active),6%,97% (active),82.7% (active),-8%,96% (active),47.9%,5%,98% (active),96% (active),0%,95% (active),95% (active)
CCC(=O)C(C(=O)CC)c1c(OC(=O)c2ccccc2)ccc(O)c1C(=O)OC,-4%,30%,30.9%,-1%,16%,47.9%,4%,71% (active),71.4% (active),-5%,-5%,-7.45%,-2%,-2%,42.8%,-3%,30%,67%
O=c1oc2ccccc2c(O)c1/C=N\c1nc(-c2ccccc2)cs1,41%,99% (active),8.95%,42%,99% (active),16.4%,53%,100% (active),31.9%,36%,97% (active),36.6%,81% (active),100% (active),17.1%,34%,99% (active),91.8% (active)
COC1C(N)C(OC2C(Oc3cccc4c(O)c5c(=O)oc6ccc(C)c7c(=O)oc(c34)c5c67)OC(C)C(O)C2(C)O)OC(C)C1O (configuration not stated),12%,48%,26.8%,-6%,8%,20.3%,29%,32%,23.1%,8%,36%,32%,19%,30%,19.4%,11%,15%,60.4%
CCCC(=O)NCCNC(=O)CCC,-154%,-159%,4.35%,-48%,-54%,7.75%,-61%,-62%,1.75%,-50%,-62%,45.8%,-69%,-82%,-3.15%,-139%,-117%,10.1%
Oc1ccc(C2(c3ccc(O)c(Cl)c3)CC3CCC2C3)cc1Cl (configuration not stated),98% (active),98% (active),98% (active),99% (active),99% (active),99.2% (active),99% (active),98% (active),99.3% (active),99% (active),98% (active),99% (active),99% (active),98% (active),98.8% (active),99% (active),97% (active),98.7% (active)
N#Cc1ccc(OC(=O)Nc2c(Cl)cccc2Cl)cc1,46%,41%,80.4% (active),36%,42%,82.2% (active),44%,53%,86.2% (active),34%,45%,83.9% (active),31%,70% (active),84.3% (active),47%,50%,83.5% (active)
